# Laboratory results as given in article PMC4336329 (PLoS ONE, 2015).
# Hit rate of the full screen: of about 310,000 compounds, about 14,000 (4.5%) showed an effect of 50% or more. The effect is printed as a negative number. The sample as a whole holds a higher share of strong results than the screen did.
# Target: human ether-à-go-go-related gene (hERG) potassium channel (human, UniProt Q12809)
# Experiment: primary screen, population patch clamp on CHO cells stably expressing hERG; higher = less effect of the substance
# 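Further: peak tail current of the secondary pulse compared with the same well before compound.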
# Sequence of human ether-à-go-go-related gene (hERG) potassium channel (Q12809 whole entry, looked up): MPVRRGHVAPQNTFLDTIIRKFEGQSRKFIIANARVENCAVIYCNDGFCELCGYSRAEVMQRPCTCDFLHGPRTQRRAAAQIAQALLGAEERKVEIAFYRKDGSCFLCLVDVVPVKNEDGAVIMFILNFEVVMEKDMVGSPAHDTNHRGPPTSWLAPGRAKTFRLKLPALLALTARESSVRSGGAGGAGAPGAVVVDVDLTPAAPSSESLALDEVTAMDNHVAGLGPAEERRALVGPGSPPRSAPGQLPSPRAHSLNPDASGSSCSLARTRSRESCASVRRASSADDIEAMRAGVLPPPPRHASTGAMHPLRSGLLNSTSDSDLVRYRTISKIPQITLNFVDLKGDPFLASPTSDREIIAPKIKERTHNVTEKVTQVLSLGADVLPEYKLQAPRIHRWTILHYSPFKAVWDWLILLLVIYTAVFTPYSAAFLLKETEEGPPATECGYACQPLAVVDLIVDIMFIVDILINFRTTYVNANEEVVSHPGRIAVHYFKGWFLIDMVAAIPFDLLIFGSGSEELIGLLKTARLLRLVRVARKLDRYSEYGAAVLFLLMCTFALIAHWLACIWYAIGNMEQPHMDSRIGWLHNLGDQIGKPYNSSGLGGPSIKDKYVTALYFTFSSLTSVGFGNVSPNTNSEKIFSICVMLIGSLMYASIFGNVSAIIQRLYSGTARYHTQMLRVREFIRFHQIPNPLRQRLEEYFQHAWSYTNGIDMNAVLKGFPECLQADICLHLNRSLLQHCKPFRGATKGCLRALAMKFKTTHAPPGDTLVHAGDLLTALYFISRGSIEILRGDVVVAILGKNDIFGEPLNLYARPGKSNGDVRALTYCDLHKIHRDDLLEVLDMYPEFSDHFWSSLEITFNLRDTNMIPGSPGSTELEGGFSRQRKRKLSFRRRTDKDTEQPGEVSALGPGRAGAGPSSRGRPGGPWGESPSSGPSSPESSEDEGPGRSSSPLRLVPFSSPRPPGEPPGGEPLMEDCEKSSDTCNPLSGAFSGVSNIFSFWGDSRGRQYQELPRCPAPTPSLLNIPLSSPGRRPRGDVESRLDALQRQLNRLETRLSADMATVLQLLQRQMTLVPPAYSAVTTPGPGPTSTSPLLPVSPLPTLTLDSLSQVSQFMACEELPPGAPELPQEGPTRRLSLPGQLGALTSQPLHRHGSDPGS
row,SMILES,"hERG current change (%, negative = inhibition) at 10uM [%]"
1,COC(=O)c1c(-c2ccccc2)noc1-c1ccccc1,2.19
2,COc1ccc(OC)c(NC(=O)C2CCCN(S(=O)(=O)c3ccc(-n4cnnn4)cc3)C2)c1 (stereo not drawn),-12.5
3,COC(=O)C1=CO[C@@H](C)[C@H]2CN3CCc4c([nH]c5ccccc45)[C@@H]3C[C@H]12.Cl,-20.2
4,O=c1c(C=NCCN2CCNCC2)c(-c2ccccc2)[nH]n1-c1ccc([N+](=O)[O-])cc1,-66.4
5,CCN(CC)C(=O)CC(c1ccc2c(c1)OCO2)c1c(OC)cc(OC)c2c(-c3ccccc3)cc(=O)oc12 (stereo not drawn),5.08
6,CC(=O)N1CCN(CC(=O)Nc2ccc([N+](=O)[O-])cc2Br)CC1,-75.3
7,Cc1cccc(N(C(=O)c2csnn2)C(C(=O)NCc2ccccc2)c2ccncc2)c1 (stereo not drawn),-18.7
8,COc1ccccc1N1CCN(C(=O)Nc2cccc(C)c2)CC1,-3.99
9,COc1ccc(S(=O)(=O)NCCc2cn3nc(C)c(C)nc3n2)cc1F,3.38
10,CCCn1c(C)cc(C(=O)Cn2nnc3ccccc3c2=O)c1C,-34.7
11,O=[N+]([O-])c1ccc(N2CCOCC2)cc1N1CCCCC1,-5.12
12,CN(C)CCCN(C(=O)c1ccc(S(=O)(=O)N2CCCCC2)cc1)c1nc2cc3c(cc2s1)OCO3.Cl,-70.4
13,Cc1ccc(CSc2nnc3ccc(-c4ccncc4)nn23)cc1,-42.4
14,CCCN1CCC(=O)N(CCSc2ccc(NC(C)=O)cc2)CC1,6.8
15,CC(=O)Nc1cc(C(=O)N2CCC3(CC2)OCCO3)ccc1Sc1ccc(C)cc1,-16
16,CCCCCC1CCC(C(=O)N2CCOCC2)CC1 (stereo not drawn),-2.44
17,CC1CCCCN1C(=S)Nc1ccc(OC(F)F)cc1 (stereo not drawn),-40.1
18,O=C(CSc1ccc2nnc(-c3ccccc3)n2n1)NCc1ccc2c(c1)OCO2,-80.3
19,c1ccc2c(CSc3nnc(-c4ccncc4)o3)cccc2c1,-12.8
20,CCN1CCN(c2c(Cl)cccc2NC(=O)c2ccc([N+](=O)[O-])cc2)CC1,-72

row,SMILES,"hERG current change (%, negative = inhibition) at 10uM [%]"
1,CC(Nc1ccccc1CO)C(=O)Nc1cccc(Cl)c1Cl (stereo not drawn),5.35
2,COc1ccc(-c2sc(Nc3ccccc3)n[n+]2-c2ccccc2)cc1Br.[Cl-],-48.7
3,CCc1cc2c(NCCC(=O)O)nc(C)nc2s1,24.2
4,CSc1nc(O)c(C(c2ccc(OC(C)C)cc2)c2c(O)nc(SC)[nH]c2=O)c(=O)[nH]1,16.9
5,CN1CCN(c2nnc(-c3cccs3)c3ccccc23)CC1,-53.9
6,Cc1ccc(Sc2c(C)nn(C(=O)C3CC3)c2C)cc1,11.6
7,COc1ccc(Cl)cc1NC(=O)C(C)Sc1nncn1C (stereo not drawn),0.256
8,Cc1noc(C)c1COc1cccc(C(=O)N(C)Cc2nc3ccccc3c(=O)[nH]2)c1,-23.5
9,CC(CNC(=O)CCC(=O)N1CCOc2ccc(Cl)cc21)c1ccccc1 (stereo not drawn),-40.6
10,Cc1cc(CN(C)C(=O)C2CCC(=O)N(CCc3cccc(F)c3)C2)on1 (stereo not drawn),9.94
11,O=c1cccc2n1CC1CC2CN(S(=O)(=O)c2ccccc2)C1 (stereo not drawn),-3.59
12,Cc1ccc(NC(=O)CN(C)C(=O)C(C)OC(=O)CNC(=O)c2ccc(Cl)c([N+](=O)[O-])c2)cc1 (stereo not drawn),-43
13,CCN(CC)C(=O)CSc1nc2c(sc(=S)n2-c2ccccc2OC)c(=O)n1-c1ccccc1,-4.22
14,CCCC(C)NC(=O)c1sc2nc3n(c(=O)c2c1C)CCC3 (stereo not drawn),-6.29
15,Nn1c(SCC(=O)Nc2nccs2)nnc1C1CC1,6.89
16,COc1ccccc1C(=O)NC(=O)COc1cc(Cl)ccc1Cl,0.882
17,COc1ccc(NC(=O)CN2CCCN(S(=O)(=O)c3ccc(F)cc3)CC2)c(OC)c1,-54.6
18,O=C(O)C1CCN1C1CCCCC1 (stereo not drawn),5.54
19,Cn1c(-c2cccc(Br)c2)cnc1NCc1cccnc1,-59.6
20,COc1ccc(CN(C)C(=O)C2CCN(C(=O)Nc3ccccc3)CC2)cc1OC,-1.53

row,SMILES,"hERG current change (%, negative = inhibition) at 10uM [%]"
1,COc1ccc(C2c3[nH]c4ccccc4c3CCN2CCCn2cccn2)c(C)c1C (stereo not drawn),-9.49
2,O=C(CNc1cccc(S(=O)(=O)N2CCCC2)c1)Nc1cccc(Br)c1,-18.5
3,COc1cccc(N2C(=O)Nc3ccc(Br)cc3C2(O)C(=O)NCCCN(C)C)c1 (stereo not drawn),19.3
4,c1cnc(N2CCN(c3nc4ccccc4n4cnnc34)CC2)nc1,-27.6
5,CCOc1ccc(NC(=O)CN(C)C(=O)c2c(-c3c(F)cccc3Cl)noc2C)cc1OCC,-3.83
6,Cc1ccc(NC(=O)NNC(=O)c2cc3ccccc3cc2O)c(C)c1,27.4
7,CCC(=O)N1CCN(CCN=CC2=C(O)CC(c3cccs3)CC2=O)CC1 (stereo not drawn),-9.43
8,O=C(NCCCN1CCOCC1)c1sc2cc([N+](=O)[O-])ccc2c1Cl,-54
9,C/C(=N\NC(=S)Nc1c(C)cccc1C)c1cc2ccccc2o1,15.1
10,O=C(COC(=O)CCc1ccc(S(=O)(=O)N2CCOCC2)cc1)Nc1cccc(Cl)c1,-30.3
11,CCc1ccc(CN(C)C(=O)CCc2nc3ccccc3n(-c3ccc(OC)cc3)c2=O)cc1,-0.36
12,NC(=O)C1CCCN(CC(O)COCc2ccc(Cl)cc2)C1.O=C(O)C(=O)O (stereo not drawn),-8.86
13,CCN1/C(=C/c2ccc3ccccc3[n+]2CC)C=Cc2ccccc21.[Cl-],-82.5
14,Cc1ccc(-n2c(=O)[nH]c3cc(C(=O)NC4CCN(Cc5ccccc5)CC4)ccc3c2=O)cc1,11.2
15,O=C(NCCc1nc2ccccc2[nH]1)/C(=C/c1ccco1)NC(=O)c1ccco1,-17.3
16,O=C(/C=C/c1ccco1)NC1CCCC1,17.4
17,O=C(c1ccccc1)N(Cc1ccc(F)cc1)Cc1nc2ccccc2c(=O)[nH]1,-35
18,COc1ccccc1CN1CCN(S(=O)(=O)c2ccc(C)cc2)CC1,-19
19,C/C=C(\C)C(=O)NNC(=O)c1sc(-c2ccccc2)nc1C,16
20,CC(C)(C)C(=O)NCCCc1nc2ccccc2n1CCCOc1ccc(Cl)cc1,-57.2
